Results as given in PubChem BioAssay (Tox21).
Records with an inconclusive call do not appear. Activity calls are given as the source filed them. Unless noted, calls come from the whole dose curve; as a rule, active = well fitted curve in the direction sought with a large enough effect in the repeat runs; inconclusive = weak or mixed curves; inactive = no such curve, though single readings can be large; an effect the other way counts as inactive or inconclusive.

Legend:
[1] = qHTS assay to identify small molecule agonists of the peroxisome proliferator-activated receptor delta (PPARd) signaling pathway - cell viability counter screen (AID 743211); note: nearly all actives have a fitted effect of over 55% in size
Procedure, shortened: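 Following 5 h plating at 37 C and 5% CO2, PPARd UAS-bla HEK293H cells took up test compounds for 17 h. Viability was quantified by luminescence 30 min after CellTiter-Glo addition at room temperature.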

[2] = molecular target: Peroxisome proliferator-activated receptor delta (Homo sapiens) (UniProt Q03181); test: qHTS assay to identify small molecule agonists of the peroxisome proliferator-activated receptor delta (PPARd) signaling pathway (AID 743212; calls by dose curve)
Procedure, shortened: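 Beta-lactamase reporter readout: a ratiometric FRET signal from the LiveBLAzer substrate after 2 h at room temperature. Compound exposure at 37 °C in PPARδ-bla HEK293H cells driven by an upstream activator sequence.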

[3] = qHTS assay to identify small molecule antagonists of the peroxisome proliferator-activated receptor delta (PPARd) signaling pathway - cell viability counter screen (AID 743213); note: nearly all actives have a fitted effect of over 50% in size
Procedure, shortened: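 Cytotoxicity counter screen: CellTiter-Glo luminescence read 30 min after addition, in the same wells as the reporter assay. There, PPARd UAS-bla HEK293H cells (3000/well) were treated 17 h at 37 C with compound and 300 nM L165041.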

[4] = molecular target: Peroxisome proliferator-activated receptor delta (Homo sapiens) (UniProt Q03181); test: qHTS assay to identify small molecule antagonists of the peroxisome proliferator-activated receptor delta (PPARd) signaling pathway (AID 743215; active = well fitted inhibition curve with a large enough effect in the signal ratio in the repeat runs, not every such curve was filed as active; the % refers to the signal ratio;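 note: cells stimulated with agonist L165041 at 300 nM final during compound exposure; series mostly up to about 62 µM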)
Procedure, shortened: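 Cells: HEK293H with a UAS-driven beta-lactamase reporter responsive to PPARd. Compounds were co-added with L165041 (300 nM, final) and incubated 17 h at 37 C before a 2 h room-temperature FRET substrate step and fluorescence reading.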

[5] = molecular target: Bile acid receptor (Homo sapiens) (UniProt Q96RI1); test: qHTS assay to identify small molecule antagonists of the farnesoid-X-receptor (FXR) signaling pathway (AID 743217; active = well fitted inhibition curve with a large enough effect in the signal ratio in the repeat runs, not every such curve was filed as active; the % refers to the signal ratio)
Procedure, shortened: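 Cells carrying a UAS-driven beta-lactamase reporter (GeneBLAzer FXR-UAS-bla HEK 293T) were plated and rested 5 h at 37 °C. Compounds in DMSO were added alongside chenodeoxycholic acid agonist at 50 uM final and left 16 h at 37 °C before FRET substrate readout.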

[6] = qHTS assay to identify small molecule agonists of the farnesoid-X-receptor (FXR) signaling pathway - cell viability counter screen (AID 743218); note: nearly all actives have a fitted effect of over 45% in size
Procedure, shortened: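 Cells were seeded, left 5 h at 37 C and 5% CO2, then dosed with compound in DMSO for 16 h. After the beta-lactamase FRET read, CellTiter-Glo was added and luminescence measured 30 min later.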

[7] = qHTS assay to identify small molecule antagonists of the farnesoid-X-receptor (FXR) signaling pathway - cell viability counter screen (AID 743221; active = well fitted cell-killing curve with a large enough effect in the repeat runs, not every such curve was filed as active; note: nearly all actives have a fitted effect of over 50% in size)
Procedure, shortened: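 Compound effects on cell number were measured as CellTiter-Glo luminescence in HEK 293T cells expressing FXR-UAS-bla, after 16 h at 37 C with 50 uM CDCA (final).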

[8] = qHTS assay to identify small molecule agonists of the vitamin D receptor (VDR) signaling pathway - cell viability counter screen (AID 743224); note: series mostly up to about 63 µM; nearly all actives have a fitted effect of over 50% in size
Procedure, shortened: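 Cells: VDR-bla, 2,000/well, settled 4 h. Treatment: compounds in DMSO, 16 h, 37C/5% CO2. Readout: CellTiter-Glo luminescence after 30 min RT.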

[9] = qHTS assay to identify small molecule antagonists of the vitamin D receptor (VDR) signaling pathway - cell viability counter screen (AID 743225); note: nearly all actives have a fitted effect of over 50% in size
Procedure, shortened: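 In this counter screen, VDR-bla HEK 293T cells receive test compound plus 3 nM final calcitriol for 16 h at 37C. Room-temperature steps of 2 h with the beta-lactamase substrate, then 30 min with CellTiter-Glo, precede the luminescence read.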

[10] = qHTS assay to identify small molecule agonists of the NFkB signaling pathway (AID 1159509; active = well fitted curve in the direction sought with a large enough effect in the signal ratio in the repeat runs, not every such curve was filed as active; the % refers to the signal ratio; note: series mostly up to about 61 µM)
Procedure, shortened: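 Pathway activation was measured in ME-180 cells stably expressing beta-lactamase under NF-kB response element control. Substrate cleavage was read as the 460/530 nm emission shift after 5 hr compound incubation.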

[11] = qHTS assay to identify small molecule agonists of the NFkB signaling pathway - cell viability counter screen (AID 1159515; calls by dose curve; note: series mostly up to about 61 µM; nearly all actives have a fitted effect of over 55% in size)
Procedure, shortened: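 Cells are seeded (2,000 NFkB-bla ME-180 per well), rested overnight, and dosed with DMSO-dissolved compounds for 5 hr at 37 C. Viability is then read by CellTiter-Glo luminescence after 30 min at room temperature.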

[12] = qHTS assay to identify small molecule agonists of the endoplasmic reticulum stress response signaling pathway (AID 1159516; active = well fitted activation curve with a large enough effect in the signal ratio in the repeat runs, not every such curve was filed as active; the % refers to the signal ratio)
Procedure, shortened: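 Cells are seeded at 1,500 per well and incubated overnight. Compounds in DMSO are added for 5 hr at 37 C, then beta-lactamase FRET substrate for 2 hr at room temperature, and fluorescence at 460 and 530 nm is measured.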

[13] = qHTS assay to identify small molecule agonists of the endoplasmic reticulum stress response signaling pathway - cell viability counter screen (AID 1159517; calls by dose curve)
Procedure, shortened: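 ESRE-bla HeLa cells (1,500/well) were plated overnight at 37 C and exposed to compounds for 5 hr. After the 2 hr beta-lactamase substrate read, CellTiter-Glo went into the same wells, and luminescence was read after 30 min at room temperature.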

[14] = qHTS assay to identify small molecule antagonists of the retinoid-related orphan receptor gamma (ROR-gamma) signaling pathway - cell viability counter screen (AID 1159520); note: nearly all actives have a fitted effect of over 50% in size
Procedure, shortened: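 Cytotoxicity was read from cellular ATP (CellTiter-Glo luminescence) after 16 hr at 37 C with 1 uM doxycycline induction. The inducer was added 2 hr after compound transfer to Tet-on ROR gamma CHO cells.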

[15] = molecular target: Nuclear receptor ROR-gamma (Homo sapiens) (UniProt P51449); test: qHTS assay to identify small molecule antagonists of the retinoid-related orphan receptor gamma (ROR-gamma) signaling pathway (AID 1159521)
Procedure, shortened: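 Screening format: cell-based luciferase reporter in CHO cells with doxycycline-inducible RORγ. Compound pre-exposure lasts 2 h, doxycycline is 1 uM final, induction runs 16 h at 37 C, and ONE-Glo luminescence is read.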

[16] = qHTS assay to identify small molecule agonists of the AP-1 signaling pathway - cell viability counter screen (AID 1159525; calls by dose curve; note: nearly all actives have a fitted effect of over 55% in size)
Procedure, shortened: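 Intracellular ATP by Cell Titer Glo luminescence (30 min, RT) in the same ME-180 AP-1-bla wells after the 5 h compound exposure at 37 °C. Normalised to tetra n-octyl ammonium bromide and DMSO controls.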

[17] = qHTS assay to identify small molecule agonists of the AP-1 signaling pathway (AID 1159526; calls by dose curve)
[18] = molecular target: Vitamin D3 receptor (Homo sapiens) (UniProt P11473); test: qHTS assay to identify small molecule agonists of the vitamin D receptor (VDR) signaling pathway (AID 743222; calls by dose curve)
Procedure, shortened: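 Cells carrying a VDR-driven beta-lactamase reporter are seeded at 2,000 per well and rested 4 h. Compounds in DMSO are added for 16 h at 37C, and FRET substrate fluorescence is measured after 2 h at room temperature.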

[19] = molecular target: Vitamin D3 receptor (Homo sapiens) (UniProt P11473); test: qHTS assay to identify small molecule antagonists of the vitamin D receptor (VDR) signaling pathway (AID 743223; active = well fitted inhibition curve with a large enough effect in the signal ratio in the repeat runs, not every such curve was filed as active; the % refers to the signal ratio)
Procedure, shortened: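 Beta-lactamase activity in VDR-bla cells is measured by FRET substrate fluorescence (2 h, room temperature) after cells spend 16 h at 37C with test compound and 3 nM final 1alpha,25-dihydroxyvitamin D3.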

Measured: Potency

Vitamin D3 receptor (Homo sapiens), sequence (P11473 whole entry, looked up): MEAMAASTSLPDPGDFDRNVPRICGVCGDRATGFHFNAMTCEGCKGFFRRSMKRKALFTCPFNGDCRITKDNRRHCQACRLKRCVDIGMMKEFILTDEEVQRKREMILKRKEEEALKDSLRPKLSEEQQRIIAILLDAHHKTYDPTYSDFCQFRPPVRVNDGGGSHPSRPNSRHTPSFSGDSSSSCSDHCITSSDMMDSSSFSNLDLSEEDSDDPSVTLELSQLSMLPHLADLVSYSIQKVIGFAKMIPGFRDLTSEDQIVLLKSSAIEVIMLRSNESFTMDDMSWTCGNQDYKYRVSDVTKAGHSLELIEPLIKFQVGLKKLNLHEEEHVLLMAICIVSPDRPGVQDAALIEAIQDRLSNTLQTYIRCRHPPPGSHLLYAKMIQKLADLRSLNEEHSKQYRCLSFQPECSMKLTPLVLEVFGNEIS
Bile acid receptor (Homo sapiens), sequence (Q96RI1 whole entry, looked up): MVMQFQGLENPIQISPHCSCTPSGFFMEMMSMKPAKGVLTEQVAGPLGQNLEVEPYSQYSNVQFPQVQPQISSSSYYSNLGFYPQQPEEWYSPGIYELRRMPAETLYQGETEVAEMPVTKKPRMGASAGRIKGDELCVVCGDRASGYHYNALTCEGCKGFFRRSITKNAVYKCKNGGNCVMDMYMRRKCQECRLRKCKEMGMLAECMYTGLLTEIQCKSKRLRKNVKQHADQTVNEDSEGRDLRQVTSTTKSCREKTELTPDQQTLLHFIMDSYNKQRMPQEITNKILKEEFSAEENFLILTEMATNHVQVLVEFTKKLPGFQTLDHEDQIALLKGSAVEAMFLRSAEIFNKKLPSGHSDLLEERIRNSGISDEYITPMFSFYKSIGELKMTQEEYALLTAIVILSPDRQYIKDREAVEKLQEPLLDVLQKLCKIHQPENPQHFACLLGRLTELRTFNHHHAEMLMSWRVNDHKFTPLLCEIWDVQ
Peroxisome proliferator-activated receptor delta (Homo sapiens), sequence (Q03181 whole entry, looked up): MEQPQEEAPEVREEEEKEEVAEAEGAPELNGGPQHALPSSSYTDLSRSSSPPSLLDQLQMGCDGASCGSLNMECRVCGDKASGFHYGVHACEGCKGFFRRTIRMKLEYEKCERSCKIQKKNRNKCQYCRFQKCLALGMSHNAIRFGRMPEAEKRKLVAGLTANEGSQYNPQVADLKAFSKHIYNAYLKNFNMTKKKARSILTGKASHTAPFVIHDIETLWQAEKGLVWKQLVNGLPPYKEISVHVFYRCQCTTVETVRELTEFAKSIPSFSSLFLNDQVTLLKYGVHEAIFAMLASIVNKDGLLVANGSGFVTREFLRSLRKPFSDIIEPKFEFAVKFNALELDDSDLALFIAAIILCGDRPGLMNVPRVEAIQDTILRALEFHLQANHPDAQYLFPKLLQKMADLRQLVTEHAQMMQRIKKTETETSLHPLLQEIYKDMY

CNCc1ccccc1
not listed: [18] | [19]
inactive: all other assays above

c1ccccc1
inactive: all assays above

CC(C)(CO)[C@@H](O)C(=O)NCCCO
inactive: all assays above

CCN(CCC#N)c1ccccc1
not listed: [19]
inactive: all other assays above

Cc1nc([N+](=O)[O-])cn1-c1ccc([N+](=O)[O-])cc1
inactive: all assays above

CCC(C)N (stereo not drawn)
not listed: [5] | [7]
inactive: all other assays above

C1=C\CC/C=C\CC/1
not listed: [5]
inactive: all other assays above

CC1=NN(c2ccc(S(=O)(=O)O)cc2)C(=O)C1N=Nc1ccccc1 (stereo not drawn)
not listed: [5] | [19]
inactive: all other assays above

O=S(=O)(O)CCO
not listed: [5]
inactive: all other assays above

CCC(CO)CO
not listed: [5] | [19]
inactive: all other assays above

Cc1oc(=O)oc1CN1CCN(c2cc3c(cc2F)c(=O)c(C(=O)O)c2n3C(C)S2)CC1 (stereo not drawn)
not listed: [5]
inactive: all other assays above

O=C(c1ccc2c(c1)C(=O)OC2=O)c1ccc2c(c1)C(=O)OC2=O
not listed: [19]
inactive: all other assays above

Nc1ccc(S(=O)(=O)NC(=O)c2ccccc2)cc1
not listed: [5] | [18] | [19]
inactive: all other assays above

CCCCOC(=O)C(C)OC(=O)CCC (stereo not drawn)
not listed: [5] | [19]
inactive: all other assays above
